In the library only some 1.3% were active in any assay of this set; here they are far more common.
EPAC1 antagonist: blocks human EPAC1 exchange factor. O95398. EPAC1 GEF assay, Rap1b-BODIPY-GDP exchange fluorescence. Potency, µM (doses to about 115 µM), without a hit: at the highest dose activity change, negative = inhibition, actives largely listed as inhibitors. 360,000 compounds, 0.14% hits. AID 720709;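 further: plate controls were vehicle for no effect and positive control for full effect; nearly all actives have a fitted effect of over 50% in size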
EPAC2 ag: activates human EPAC2 exchange factor; Q8WZA2; EPAC2 activation, biochemical qHTS; response scale: 100% = 6.5 mM cAMP response; Potency, µM (top dose mostly 154 µM), inactives show at the top dose activation, actives largely listed as activators; 360,000 compounds, 0.079% hits; AID 720711; further: nearly all actives have a fitted effect of over 50% in size
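Setup: EPAC2 100 nM, labeled Rap1B complex 250 nM, free GDP 50 uM. Compound titrations pinned in, brief spin, 5 min room temperature incubation. Kinetic fluorescence read over 30 min, normalized to 6.5 mM cAMP.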
RGS4 inh: inhibitors of human regulator of G protein signaling 4. Transcreener GDP fluorescence polarization, RGS4-accelerated GTP hydrolysis. Potency, µM (titrated, usually from 114 µM), for the others: at the highest dose activity change, negative = inhibition, most hits filed as inhibitors. 390,000 compounds, 0.039% hits; further: on the % scale 0 is the no-effect control and ±100 the full control effect; nearly all actives have a fitted effect of over 75% in size
Target sequence (P49798 whole entry, looked up): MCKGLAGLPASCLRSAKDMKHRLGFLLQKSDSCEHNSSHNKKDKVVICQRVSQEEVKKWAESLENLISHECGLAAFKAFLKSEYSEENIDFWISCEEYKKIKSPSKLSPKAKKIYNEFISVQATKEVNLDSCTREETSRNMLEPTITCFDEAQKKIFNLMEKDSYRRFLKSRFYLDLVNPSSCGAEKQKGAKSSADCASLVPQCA
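MLSMR compounds (23 nl, pin-transferred) preincubated 10 min at room temperature with a 500nM (2x) first reagent, then RGS4 at 900nM (2x) plus Transcreener GDP mix added; fluorescence polarization (620/688 nm) read before and after 90 min at 30 °C.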
EPAC1 agonist: EPAC1 (human) agonism; O95398; EPAC1 agonist qHTS, biochemical assay; response scale: 100% = response to 6.5 mM cAMP; Potency, µM (series often up to 154 µM), for inactives: at the highest dose activation, actives largely listed as activators; 360,000 compounds, 0.073% hits; AID 720707; further: nearly all actives have a fitted effect of over 60% in size
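Nucleotide exchange by EPAC1 (100 nM) on Rap1B–BODIPY-GDP (250 nM) in the presence of 50 uM GDP is tracked fluorescently at 480/540 nm over 30 min. Signals are normalized to a 6.5 mM cAMP control.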
BRCA1 expr act: activators of BRCA1 expression. 380,000 compounds, 1.1% hits. Potency, µM (series often up to 46.1 µM), without a hit: at the highest dose activation, actives largely listed as activators. MCF7-BRCA1-FFLuc reporter, luminescence, 48 h; response scale: scaled: vehicle 0%, 10 µM genistein 100%. AID 624202; further: nearly all actives have a fitted effect of over 80% in size
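Reporter cells (MCF7, BRCA1 promoter-firefly luciferase) received library compounds across a concentration series for 48 h. End-point luminescence was measured and concentration-effect curves derived after normalization.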
EPAC2 antag: antagonists of human EPAC2 | 360,000 compounds, 0.18% hits | Q8WZA2 | Potency, µM (doses to about 114 µM), for the others: at the top dose activity, negative = inhibition, usual class: inhibitors | AID 720708 | EPAC2 GEF exchange of Rap1B-BODIPY-GDP, fluorescence; further: on the % scale 0 is the no-effect control and ±100 the full control effect; nearly all actives have a fitted effect of over 45% in size
* hit, by the source's call; ! = not confirmed by another sample; [ ] = another dose, or the depositor's remark. The call rests on the fitted dose curve; in most records, active means well fitted curve in the direction sought with a large enough effect; inconclusive means small, poorly fitted or top-dose-only effect, or another doubt; inactive means no such curve, though single readings can be large; an effect the other way counts as inactive or inconclusive. Potency means the concentration at half of the fitted maximal effect.

Results for CC(C)Oc1cccc(-c2cc(C(=O)NN3CCOCC3)c3ccccc3n2)c1 ?
EPAC1 antagonist: 2%; EPAC2 ag: 9%; RGS4 inh: -1%; EPAC1 agonist: -1%; BRCA1 expr act: -3%; EPAC2 antag: -1%

Results for CCOc1ccccc1NCc1cc(=O)oc2cc(C)ccc12 ?
EPAC1 antagonist: inconclusive; EPAC2 ag: 18%; RGS4 inh: 15%; EPAC1 agonist: 5%; BRCA1 expr act: -26%; EPAC2 antag: -6%

What do the screens show for `O=C(CN1C(=O)CCC1=O)Nc1nc(-c2nc3ccccc3s2)cs1`?
EPAC1 antagonist: -4%; EPAC2 ag: 1%; RGS4 inh: 12%; EPAC1 agonist: 5%; BRCA1 expr act: 5µM*; EPAC2 antag: -10%

Results for O=c1oc(-c2cccs2)nc2sc3c(c12)CCCCC3 ?
EPAC1 antagonist: 9%; EPAC2 ag: 8%; RGS4 inh: 3%; EPAC1 agonist: 1%; BRCA1 expr act: 10µM*; EPAC2 antag: 2%

How did O=C(N/N=C/c1ccccc1F)NC12CC3CC(CC(C3)C1)C2 do in these assays?
EPAC1 antagonist: -3%; EPAC2 ag: 2%; RGS4 inh: -18%; EPAC1 agonist: -3%; BRCA1 expr act: 5µM*; EPAC2 antag: 0%

Results for O=C1/C(=C\c2ccc(Br)cc2)SC(=S)N1NS(=O)(=O)c1ccccc1 ?
EPAC1 antagonist: inconclusive; EPAC2 ag: -12%; RGS4 inh: -15%; EPAC1 agonist: -5%; BRCA1 expr act: 12%; EPAC2 antag: 18µM*

Results for O=C1NN(c2ccccc2)C(=O)/C1=C/c1ccc(-c2ccc(C(=O)O)cc2)o1 ?
EPAC1 antagonist: -8%; EPAC2 ag: 18%; RGS4 inh: -1%; EPAC1 agonist: 13%; BRCA1 expr act: 31%; EPAC2 antag: 8%

Results for Cc1ccnc2nc(C(=O)NC3CCCc4ccccc43)nn12 (configuration not stated) ?
EPAC1 antagonist: -5%; EPAC2 ag: 9%; RGS4 inh: 2%; EPAC1 agonist: 0%; BRCA1 expr act: -3%; EPAC2 antag: -4%

Results for CNc1ccc2c3c(cccc13)C(=O)N(C)C2=O ?
EPAC1 antagonist: -23%; EPAC2 ag: inconclusive; RGS4 inh: -16%; EPAC1 agonist: 100µM*; BRCA1 expr act: 56%; EPAC2 antag: inactive

Results for CCOc1ccc(-c2csc(C3COc4ccccc4O3)n2)cc1 (configuration not stated) ?
EPAC1 antagonist: -2%; EPAC2 ag: -6%; RGS4 inh: -13%; EPAC1 agonist: 7%; BRCA1 expr act: 10µM*; EPAC2 antag: -2%

Results for Cn1cnnc1SCC(=O)Nc1ccc(S(=O)(=O)N2CCOCC2)cc1 ?
EPAC1 antagonist: -1%; EPAC2 ag: 0%; RGS4 inh: -15%; EPAC1 agonist: -8%; BRCA1 expr act: 0%; EPAC2 antag: 4%

Results for Cc1ccc(SCCNC(=S)Nc2cc(C)ccc2C)cc1 ?
EPAC1 antagonist: -16%; EPAC2 ag: 11%; RGS4 inh: -7%[11.4 µM]; EPAC1 agonist: 9%; BRCA1 expr act: -33%; EPAC2 antag: -6%

How did O=C(NC1CCCCCCC1)c1cc(COc2ccc3ncccc3c2)on1 do in these assays?
EPAC1 antagonist: 0%; EPAC2 ag: 6%; RGS4 inh: 6%; EPAC1 agonist: -6%; BRCA1 expr act: -48%; EPAC2 antag: -13%

What do the screens show for `Cc1cccc2nc(CSc3nc4ccccc4[nH]3)cn12`?
EPAC1 antagonist: inconclusive; EPAC2 ag: 4%; RGS4 inh: 24%; EPAC1 agonist: -9%; BRCA1 expr act: inconclusive; EPAC2 antag: -18%

What do the screens show for `COc1ccccc1N=c1oc2cc(O)ccc2cc1C(N)=O`?
EPAC1 antagonist: -23%; EPAC2 ag: -12%; RGS4 inh: -25%; EPAC1 agonist: -11%; BRCA1 expr act: 10µM*; EPAC2 antag: 1%

How did CNC(=O)c1ccc(NC(=O)CN2c3cccc4cccc(c34)S2(=O)=O)cc1 do in these assays?
EPAC1 antagonist: -3%; EPAC2 ag: 7%; RGS4 inh: -15%; EPAC1 agonist: 6%; BRCA1 expr act: -55%; EPAC2 antag: 0%

Results for CC(=O)Nc1ccc(S(=O)(=O)NCCC(=O)OCC(=O)c2ccc(Br)cc2)cc1 ?
EPAC1 antagonist: 5%; EPAC2 ag: 1%; RGS4 inh: -15%; EPAC1 agonist: 1%; BRCA1 expr act: 2%; EPAC2 antag: 1%

What do the screens show for `O=C(Nc1ccc(Cl)cc1)c1ccc(-n2cncn2)c([N+](=O)[O-])c1`?
EPAC1 antagonist: 2%; EPAC2 ag: 1%; RGS4 inh: -3%; EPAC1 agonist: -7%; BRCA1 expr act: -11%; EPAC2 antag: 6%

What do the screens show for `Cc1cccc2c1-c1sc(C(=O)N3CCCCC3)cc1CO2`?
EPAC1 antagonist: -23%; EPAC2 ag: 16%; RGS4 inh: 11%; EPAC1 agonist: 10%; BRCA1 expr act: 6.3µM*; EPAC2 antag: inconclusive

How did CC(C)CCn1cnc2c(cnn2-c2ccc(F)cc2)c1=O do in these assays?
EPAC1 antagonist: 3%; EPAC2 ag: 5%; RGS4 inh: 0%; EPAC1 agonist: 2%; BRCA1 expr act: 8.9µM*; EPAC2 antag: -1%

What do the screens show for `O=C(Nc1nnc([C@@H]2C[C@H](O)[C@@H](CO)O2)s1)c1ccccc1Cl`?
EPAC1 antagonist: -7%; EPAC2 ag: 3%; EPAC1 agonist: -9%; BRCA1 expr act: 39%; EPAC2 antag: 10%

How did COc1ccccc1N1CCN(C(=O)Oc2ccccc2)CC1 do in these assays?
EPAC1 antagonist: 6%; EPAC2 ag: 2%; RGS4 inh: 0%; EPAC1 agonist: 6%; BRCA1 expr act: 60%; EPAC2 antag: 10%

Results for O=C(O)CC/C=C\CC[C@H]1[C@@H](N2CCCCC2)[C@@H](O)C[C@@H]1OCc1ccc(-c2ccccc2)cc1 ?
RGS4 inh: 8.4µM*

What do the screens show for `CCOC(=O)c1ccc(N2C(=O)C3C(/C=C/c4ccccc4)OC4(C(=O)c5ccccc5C4=O)C3C2=O)cc1` (configuration not stated)?
EPAC1 antagonist: 100µM*; EPAC2 ag: 14%; RGS4 inh: -10%; EPAC1 agonist: 3%; BRCA1 expr act: 0%; EPAC2 antag: -2%

What do the screens show for `Oc1cc(O)cc(/C=C/c2ccc(O)c(O)c2)c1`?
EPAC1 antagonist: -5%; EPAC2 ag: -8%; RGS4 inh: 21µM*!; EPAC1 agonist: -6%; BRCA1 expr act: inconclusive; EPAC2 antag: inconclusive
